Assay results published in PubChem BioAssay.
For some of these results: Entries with a potency or affinity are not part of this list. Active and inactive are the calls of the source.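 Rule for the calls, unless noted: active = calcium signal ratio cut to more than 3 SD under the fully stimulated control mean yet still positive, in both repeats and the primary screen; inactive = the rest.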

Columns and labels:
[1] = system: TRPC4 beta (transient receptor potential cation channel C4), mouse; test: activators of mouse TRPC4 channel, confirmation, cell-based, Fluo4 calcium, HEK293 TRPC4beta/mu-opioid, duplicates, 10 µM (AID 2426;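 active = fluorescence ratio normalized to control raised more than 50% in primary screen plus both repeat runs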;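 for activation: percent rise of integrated ratio over buffer wells lacking compound which define 0%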); settings: Fluo4 calcium fluorescence, at 10 µM; stronger effect = higher value
[2] = system: transient receptor potential cation channel C4 beta (TRPC4), mouse; test: activators of mouse TRPC4 channel, confirmation, cell-based, second round, Fluo4, HEK293 TRPC4beta/mu-opioid, 1 µM (AID 2461;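 active = primary screen active and over 50% activation in each of two duplicate runs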;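 for activation: 0% = wells without test compound as baseline of integrated fluorescence ratio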); settings: Fluo4 calcium fluorescence, at 1 µM; stronger effect = higher value
[3] = system: TRPC4 (transient receptor potential cation channel C4 beta), mouse; test: positive allosteric modulators of mouse TRPC4, confirmation, cell-based, second round, Fluo-4, HEK293 TRPC4beta/mu-opioid, 1 µM (AID 2554;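 active = primary screen hit whose fluorescence ratio, in both repeats, exceeds the weak agonist control mean by 3 SD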); settings: DAMGO EC20, Fluo-4 calcium flux, at 1 µM; stronger effect = higher value
[4] = system: TRPC4 beta (transient receptor potential cation channel C4), mouse; test: positive allosteric modulators of mouse TRPC4, confirmation, cell-based, Fluo-4, HEK293 TRPC4beta/mu-opioid (AID 2555;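 active = primary screen hit whose calcium fluorescence ratio, in both repeats, exceeds the weak agonist control mean by 3 SD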); settings: DAMGO EC20, Fluo-4 calcium flux, at 10 µM; stronger effect = higher value
[5] = target: Short transient receptor potential channel 4 (Mus musculus) (UniProt Q9QUQ5); test: inhibitors of mouse TRPC4 channel, confirmation, cell-based, Fluo4, HEK293 TRPC4beta/mu-opioid (AID 2636;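 active = calcium signal cut by more than 3 SD below the full-agonist control yet still positive, in both repeats and the earlier primary screen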); settings: DAMGO, Fluo4 calcium flux, at 10 µM; stronger effect = higher value
Short transient receptor potential channel 4 (Mus musculus), sequence (Q9QUQ5 whole entry, looked up): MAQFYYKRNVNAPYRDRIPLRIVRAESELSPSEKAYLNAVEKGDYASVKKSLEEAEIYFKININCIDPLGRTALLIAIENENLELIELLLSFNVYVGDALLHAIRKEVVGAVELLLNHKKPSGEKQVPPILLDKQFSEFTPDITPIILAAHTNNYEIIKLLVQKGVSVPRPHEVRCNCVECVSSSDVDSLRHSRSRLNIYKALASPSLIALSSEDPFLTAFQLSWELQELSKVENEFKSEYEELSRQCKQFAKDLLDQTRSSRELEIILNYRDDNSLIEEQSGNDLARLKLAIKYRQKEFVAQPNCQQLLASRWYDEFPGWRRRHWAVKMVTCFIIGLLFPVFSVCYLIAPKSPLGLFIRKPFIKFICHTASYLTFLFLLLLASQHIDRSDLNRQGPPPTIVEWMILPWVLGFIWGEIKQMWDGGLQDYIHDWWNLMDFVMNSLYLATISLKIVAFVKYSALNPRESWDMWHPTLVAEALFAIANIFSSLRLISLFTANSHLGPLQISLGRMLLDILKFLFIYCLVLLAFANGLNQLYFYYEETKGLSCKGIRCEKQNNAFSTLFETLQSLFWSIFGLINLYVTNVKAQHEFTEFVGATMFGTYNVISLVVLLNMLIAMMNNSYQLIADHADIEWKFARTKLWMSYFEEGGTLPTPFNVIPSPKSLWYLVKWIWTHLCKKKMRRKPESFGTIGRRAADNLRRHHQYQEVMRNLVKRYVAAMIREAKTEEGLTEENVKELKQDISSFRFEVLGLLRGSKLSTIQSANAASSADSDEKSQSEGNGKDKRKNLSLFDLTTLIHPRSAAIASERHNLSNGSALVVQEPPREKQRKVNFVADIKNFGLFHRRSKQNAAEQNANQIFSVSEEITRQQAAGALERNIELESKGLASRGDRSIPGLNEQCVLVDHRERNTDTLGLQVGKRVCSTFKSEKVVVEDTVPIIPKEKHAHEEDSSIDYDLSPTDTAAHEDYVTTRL

[6] = target: Short transient receptor potential channel 4 (Mus musculus) (UniProt Q9QUQ5); test: inhibitors of mouse TRPC4 channel, confirmation, cell-based, second round, Fluo4, HEK293 TRPC4beta/mu-opioid, 1 µM (AID 2637); settings: Fluo4 calcium flux, DAMGO, at 1 µM; stronger effect = higher value
[7] = target: Short transient receptor potential channel 4 (Mus musculus) (UniProt Q9QUQ5); test: TRPC4 positive allosteric modulators, dose response, cell-based, HEK293 TRPC4/mu-opioid, Fluo-4 calcium, EC20 DAMGO (AID 434941;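 active = earlier screen potentiator hit that boosts the TRPC4 ion channel at some dose, with a dose response; inactive = no potentiation, no dose response, or not a prior hit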;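 note: calcium entry triggered by an EC20 dose of DAMGO at the co-expressed mu-opioid receptor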)
[8] = target: Short transient receptor potential channel 4 (Mus musculus) (UniProt Q9QUQ5); test: mouse TRPC4 channel inhibitors, dose response, cell-based, HEK293 TRPC4/mu-opioid, Fluo-4 calcium (AID 434942;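 active = primary screen inhibitor hit that blocks the TRPC4 channel at some tested dose, yielding a dose curve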)
[9] = target: Short transient receptor potential channel 6 (Mus musculus) (UniProt Q61143); test: inhibition of mouse TRPC6 channel, confirmation, selectivity assay for TRPC4 inhibitor project, cell-based, HEK293, membrane potential dye, duplicate (AID 434948;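 active = active in primary screen and both duplicates, each dropping signal beyond three positive-control SD with fluorescence still positive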); settings: HEK293 TRPC6, membrane potential dye fluorescence, at 10 µM, stimulated with maximal-effect acetylcholine; stronger effect = higher value
Short transient receptor potential channel 6 (Mus musculus), sequence (Q61143 whole entry, looked up): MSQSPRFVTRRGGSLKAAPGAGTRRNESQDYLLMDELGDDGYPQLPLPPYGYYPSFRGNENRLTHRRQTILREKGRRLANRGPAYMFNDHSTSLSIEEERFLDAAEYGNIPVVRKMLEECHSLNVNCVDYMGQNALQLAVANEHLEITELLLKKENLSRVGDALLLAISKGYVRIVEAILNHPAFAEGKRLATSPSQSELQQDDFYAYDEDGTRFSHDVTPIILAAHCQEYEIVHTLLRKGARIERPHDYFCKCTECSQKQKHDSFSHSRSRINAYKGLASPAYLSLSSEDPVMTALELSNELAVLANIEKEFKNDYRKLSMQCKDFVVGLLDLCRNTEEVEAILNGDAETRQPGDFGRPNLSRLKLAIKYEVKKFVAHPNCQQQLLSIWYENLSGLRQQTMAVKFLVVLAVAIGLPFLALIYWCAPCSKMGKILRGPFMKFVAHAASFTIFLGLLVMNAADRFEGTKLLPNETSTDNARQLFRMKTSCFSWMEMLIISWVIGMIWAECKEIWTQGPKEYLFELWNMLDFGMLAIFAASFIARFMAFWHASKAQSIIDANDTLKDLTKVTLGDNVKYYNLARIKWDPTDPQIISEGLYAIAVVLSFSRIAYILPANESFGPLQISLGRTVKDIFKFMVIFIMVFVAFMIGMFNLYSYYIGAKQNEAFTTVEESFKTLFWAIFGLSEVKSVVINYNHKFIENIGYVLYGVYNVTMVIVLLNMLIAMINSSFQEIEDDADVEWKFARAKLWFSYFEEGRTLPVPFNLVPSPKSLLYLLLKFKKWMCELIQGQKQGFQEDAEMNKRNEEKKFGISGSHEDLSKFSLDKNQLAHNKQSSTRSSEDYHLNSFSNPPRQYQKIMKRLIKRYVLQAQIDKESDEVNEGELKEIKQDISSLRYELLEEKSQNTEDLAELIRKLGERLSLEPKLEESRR

[10] = target: Short transient receptor potential channel 6 (Mus musculus) (UniProt Q61143); test: activation of mouse TRPC6 channel, confirmation, selectivity assay for TRPC4 activator project, cell-based, HEK293, membrane potential dye, duplicate (AID 434950;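 active = membrane potential signal rise above negative control mean plus 3 SD in both duplicates, also active in the earlier TRPC4 screen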;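 for activation: 0% = buffer only wells and 100% = acetylcholine maximal-effect wells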); settings: HEK293 TRPC6, membrane potential fluorescence, at 10 µM; stronger effect = higher value
[11] = target: Short transient receptor potential channel 6 (Mus musculus) (UniProt Q61143); test: TRPC6 potentiation by TRPC4 potentiator hits, confirmation, selectivity assay for TRPC4 potentiator project, HEK293 cells, membrane potential dye, duplicate (AID 434952;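 active = compound raising the membrane signal above positive-control mean plus 3 SD in both repeats, and a primary screen hit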); settings: HEK293 TRPC6, membrane potential dye fluorescence, at 10 µM, maximal acetylcholine added after compound; stronger effect = higher value
[12] = target: Short transient receptor potential channel 4 (Mus musculus) (UniProt Q9QUQ5); test: calcium flux activators in TRPC4/5HT1a cells, counter-screen for TRPC4 activator project, cell-based, second counter screen, HEK293 TRPC4/5HT1a, Fluo-4 (AID 434977;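 active = calcium signal rise above buffer-control mean plus 5 SD in both duplicates, and also a hit in the primary screen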;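 for activation: plate controls were assay buffer for no effect and maximal serotonin response for full effect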); settings: Fluo-4 calcium flux, at 10 µM; stronger effect = higher value
[13] = calcium flux inhibitors in TRPC4/5HT1a cells, confirmation, counter-screen for TRPC4 inhibitor project, cell-based, second counter screen, HEK293 TRPC4/5HT1a, Fluo-4 (AID 434978;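 active = primary screen active whose calcium signal fell more than 3 SD beyond the full-serotonin control mean in both duplicate plates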;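 note: serotonin given first at submaximal then at maximal dose after compound preincubation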); settings: Fluo-4 calcium flux, at 10 µM, serotonin added to trigger calcium flux; stronger effect = higher value
[14] = system: TRPC4 (mouse), co-expressed with 5HT1a in HEK293; test: calcium flux potentiators in TRPC4/5HT1a cells, confirmation, counter-screen for TRPC4 potentiator project, cell-based, second counter screen, HEK293 TRPC4/5HT1a, Fluo-4 (AID 434979;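 active = signal rise over 3 SD above mean of control wells given weak agonist, in both repeats and first screen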); settings: Fluo-4 calcium flux, at 10 µM, serotonin added at its EC20 dose; stronger effect = higher value
[15] = calcium flux activation in mu-opioid HEK293 cells, confirmation, counter-screen for TRPC4 activator project, cell-based, HEK293 mu-opioid receptor line (AID 449723;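 active = hit in primary screen, with calcium signal over 5 SD above buffer well mean in both duplicates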;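 note: counter screen cells carry the mu-opioid receptor alone and lack TRPC4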); settings: Fluo-4 calcium fluorescence, at 10 µM; stronger effect = higher value
[16] = calcium flux enhancement in mu-opioid HEK293 cells, confirmation, counter-screen for TRPC4 allosteric potentiator project, cell-based, HEK293 mu-opioid receptor line (AID 449724;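 active = calcium signal rise more than 3 SD above the low-dose agonist control mean, in both duplicate plates and the primary screen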); settings: Fluo-4 calcium flux, at 10 µM, compound added before EC20 DAMGO stimulus; stronger effect = higher value

O=C(C1CCCN(Cc2ccncc2)C1)N1CCc2ccccc2C1 (stereo unspecified)
activation [1]: 204% (active) | activation [2]: 149% (active) | outcome [3]: inactive | outcome [4]: inactive | outcome [5]: inactive | outcome [6]: inactive | outcome [7]: inactive | outcome [8]: inactive | outcome [9]: inactive | activation [10]: 27.5% (active) | outcome [11]: inactive | activation [12]: 84.2% (active) | outcome [13]: inactive | outcome [14]: inactive | outcome [15]: inactive | outcome [16]: inactive

CN1CCCC(OC(=O)c2cc(Cl)cc(Cl)c2)C1 (stereo unspecified)
activation [1]: 186% (active) | activation [2]: 112% (active) | outcome [3]: inactive | outcome [4]: inactive | outcome [5]: inactive | outcome [6]: inactive | outcome [7]: inactive | outcome [8]: inactive | outcome [9]: inactive | activation [10]: 38.5% (active) | outcome [11]: inactive | activation [12]: 67.9% (active) | outcome [13]: inactive | outcome [14]: inactive | outcome [15]: inactive | outcome [16]: inactive

Cc1sc2ncnc(NC3CCN(Cc4ccccc4)CC3)c2c1C
activation [1]: 240% (active) | activation [2]: 199% (active) | outcome [3]: inactive | outcome [4]: inactive | outcome [5]: inactive | outcome [6]: inactive | outcome [7]: inactive | outcome [8]: inactive | outcome [9]: inactive | outcome [10]: inactive | outcome [11]: inactive | activation [12]: 145% (active) | outcome [13]: inactive | outcome [14]: inactive | outcome [15]: inactive | outcome [16]: inactive

CN(C)CCCN(C(=O)c1ccc(S(=O)(=O)N2CCOCC2)cc1)c1nc2ccc(F)cc2s1
activation [1]: 104% (active) | outcome [2]: inactive | outcome [3]: inactive | outcome [4]: inactive | outcome [5]: inactive | outcome [6]: inactive | outcome [7]: inactive | outcome [8]: inactive | outcome [9]: inactive | outcome [10]: inactive | outcome [11]: inactive | outcome [12]: inactive | outcome [13]: inactive | outcome [14]: inactive | outcome [15]: inactive | outcome [16]: inactive

Cc1ccccc1N(CC(=O)N/N=C/c1ccc(F)cc1)C(=O)c1ccccc1
outcome [1]: inactive | outcome [2]: inactive | outcome [3]: inactive | outcome [4]: inactive | outcome [5]: inactive | outcome [6]: inactive | outcome [7]: inactive | outcome [8]: inactive | outcome [9]: inactive | outcome [10]: inactive | outcome [11]: inactive | outcome [12]: inactive | outcome [13]: inactive | outcome [14]: inactive | outcome [15]: inactive | outcome [16]: inactive

COc1ccc(C(CNCC(=O)Nc2ccccc2F)N(C)C)cc1 (stereo unspecified)
outcome [1]: inactive | activation [2]: 105% (active) | outcome [3]: inactive | outcome [4]: inactive | outcome [5]: inactive | outcome [6]: inactive | outcome [7]: inactive | outcome [8]: inactive | outcome [9]: inactive | activation [10]: 59% (active) | outcome [11]: inactive | outcome [12]: inactive | outcome [13]: inactive | outcome [14]: inactive | outcome [15]: inactive | outcome [16]: inactive

Cc1ccc2c(C)c(C(=O)N(Cc3cccs3)C3CCS(=O)(=O)C3)oc2c1 (stereo unspecified)
outcome [1]: inactive | outcome [2]: inactive | outcome [3]: inactive | outcome [4]: inactive | outcome [5]: inactive | outcome [6]: inactive | outcome [7]: inactive | outcome [8]: inactive | outcome [9]: inactive | activation [10]: 34.5% (active) | outcome [11]: inactive | outcome [12]: inactive | outcome [13]: inactive | outcome [14]: inactive | outcome [15]: inactive | outcome [16]: inactive

O=C(COc1ccc(Br)cc1CNC1CCCC1)Nc1ccccc1
activation [1]: 175% (active) | outcome [2]: inactive | outcome [3]: inactive | outcome [4]: inactive | outcome [5]: inactive | outcome [6]: inactive | outcome [7]: inactive | outcome [8]: inactive | outcome [9]: inactive | activation [10]: 29.5% (active) | outcome [11]: inactive | outcome [12]: inactive | outcome [13]: inactive | outcome [14]: inactive | outcome [15]: inactive | outcome [16]: inactive

Cc1sc2ncnc(NCC(C)(C)N3CCOCC3)c2c1C
activation [1]: 178% (active) | activation [2]: 109% (active) | outcome [3]: inactive | outcome [4]: inactive | outcome [5]: inactive | outcome [6]: inactive | outcome [7]: inactive | outcome [8]: inactive | outcome [9]: inactive | outcome [10]: inactive | outcome [11]: inactive | activation [12]: 62.7% (active) | outcome [13]: inactive | outcome [14]: inactive | outcome [15]: inactive | outcome [16]: inactive

CCCCC(c1nnnn1CC1CCCO1)N1CCN(c2nc3ccccc3s2)CC1 (stereo unspecified)
activation [1]: 88% (active) | outcome [2]: inactive | outcome [3]: inactive | outcome [4]: inactive | outcome [5]: inactive | outcome [6]: inactive | outcome [7]: inactive | outcome [8]: inactive | outcome [9]: inactive | activation [10]: 60.5% (active) | outcome [11]: inactive | activation [12]: 12.7% (active) | outcome [13]: inactive | outcome [14]: inactive | outcome [15]: inactive | outcome [16]: inactive

O=C(c1c(F)cccc1F)N1CCN(c2ncc(Br)cn2)CC1
activation [1]: 158% (active) | activation [2]: 86% (active) | outcome [3]: inactive | outcome [4]: inactive | outcome [5]: inactive | outcome [6]: inactive | outcome [7]: inactive | outcome [8]: inactive | outcome [9]: inactive | activation [10]: 34% (active) | outcome [11]: inactive | activation [12]: 68.5% (active) | outcome [13]: inactive | outcome [14]: inactive | outcome [15]: inactive | outcome [16]: inactive

CCN(CC)CCCOc1ccc(Cl)c(Cl)c1
outcome [1]: inactive | outcome [2]: inactive | potentiation [3]: 31% (active) | potentiation [4]: 33% (active) | outcome [5]: inactive | outcome [6]: inactive | outcome [7]: inactive | outcome [8]: inactive | outcome [9]: inactive | activation [10]: 48% (active) | outcome [11]: inactive | activation [12]: 17.9% (active) | outcome [13]: inactive | potentiation [14]: 21.3% (active) | outcome [15]: inactive | outcome [16]: inactive

COc1cc(OC)cc(C(=O)NCCCN2CCN(CCCNC(=O)c3cc(OC)cc(OC)c3)CC2)c1
activation [1]: 121% (active) | activation [2]: 94% (active) | outcome [3]: inactive | outcome [4]: inactive | outcome [5]: inactive | outcome [6]: inactive | outcome [7]: inactive | outcome [8]: inactive | outcome [9]: inactive | activation [10]: 31.5% (active) | outcome [11]: inactive | activation [12]: 30.4% (active) | outcome [13]: inactive | outcome [14]: inactive | outcome [15]: inactive | outcome [16]: inactive

Cc1nc(NCC(c2ccccc2)N(C)C)c2c(C)c(C)sc2n1 (stereo unspecified)
activation [1]: 204% (active) | activation [2]: 78% (active) | outcome [3]: inactive | outcome [4]: inactive | outcome [5]: inactive | outcome [6]: inactive | outcome [7]: inactive | outcome [8]: inactive | outcome [9]: inactive | outcome [10]: inactive | outcome [11]: inactive | activation [12]: 27.8% (active) | outcome [13]: inactive | outcome [14]: inactive | outcome [15]: inactive | outcome [16]: inactive

Cc1ccc(Cl)cc1NC(=O)CNCC(c1ccccc1)N(C)C (stereo unspecified)
outcome [1]: inactive | outcome [2]: inactive | outcome [3]: inactive | outcome [4]: inactive | outcome [5]: inactive | outcome [6]: inactive | outcome [7]: inactive | outcome [8]: inactive | outcome [9]: inactive | activation [10]: 47.5% (active) | outcome [11]: inactive | outcome [12]: inactive | outcome [13]: inactive | outcome [14]: inactive | outcome [15]: inactive | outcome [16]: inactive

Cc1sc2nc(CSc3ccccc3)nc(NCCN(C)C)c2c1C
activation [1]: 173% (active) | outcome [2]: inactive | outcome [3]: inactive | outcome [4]: inactive | outcome [5]: inactive | outcome [6]: inactive | outcome [7]: inactive | outcome [8]: inactive | outcome [9]: inactive | outcome [10]: inactive | outcome [11]: inactive | activation [12]: 15.2% (active) | outcome [13]: inactive | outcome [14]: inactive | outcome [15]: inactive | outcome [16]: inactive
